This is an account of results in ChEMBL document CHEMBL3433997, “St. Jude Leishmania screening dataset” (2016).

SMILES strings stand for the structures.

Format in all cases: functional
Assay [1] has as its target Solute carrier family 2, facilitated glucose transporter member 1 (Homo sapiens) (UniProt P11166). The experiment in a line: ST_JUDE_LEISH: Cytotoxicity at 2uM final concentration against transgenic Leishmania Mexicana promastigotes LmGLUT1 that are glucose transport deficient and complemented with the human glucose transporter GLUT1. Activity is measured by DNA content using SYBR green in vitro.

Assay [2] deals with Hexose transporter 1 (Plasmodium falciparum) (UniProt O97467). The experiment in a line: ST_JUDE_LEISH: Cytotoxicity at 2uM final concentration against transgenic Leishmania Mexicana promastigotes LmPfHT that are glucose transport deficient and complemented with the Plasmodium falciparum hexose transporter. Activity is measured by DNA content using SYBR green in vitro.
The target of assay [3] is Glucose transporter (Leishmania mexicana) (UniProt O61059). Put plainly: ST_JUDE_LEISH: Cytotoxicity at 2uM final concentration against transgenic Leishmania Mexicana promastigotes LmGT2 that are glucose transport deficient and complemented with the L. Mexicana glucose transporter 2. Activity is measured by DNA content using SYBR green in vitro.

Solute carrier family 2, facilitated glucose transporter member 1 (Homo sapiens), sequence (P11166 whole entry): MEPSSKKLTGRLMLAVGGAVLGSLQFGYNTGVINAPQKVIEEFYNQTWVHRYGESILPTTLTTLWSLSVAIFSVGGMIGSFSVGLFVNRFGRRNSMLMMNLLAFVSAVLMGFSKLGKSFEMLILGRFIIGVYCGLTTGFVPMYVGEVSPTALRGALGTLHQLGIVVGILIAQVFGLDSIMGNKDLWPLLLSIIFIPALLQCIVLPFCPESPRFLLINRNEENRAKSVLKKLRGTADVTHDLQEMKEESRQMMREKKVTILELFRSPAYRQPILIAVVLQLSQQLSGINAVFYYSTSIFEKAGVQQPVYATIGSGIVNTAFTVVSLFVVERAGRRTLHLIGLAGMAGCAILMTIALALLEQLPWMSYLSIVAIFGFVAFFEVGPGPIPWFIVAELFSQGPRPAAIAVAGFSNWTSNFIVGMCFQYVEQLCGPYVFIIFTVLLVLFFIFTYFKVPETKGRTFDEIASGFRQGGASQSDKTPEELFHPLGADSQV

As to `COc1cc(NCC(O)CNc2cc(Cl)nc3ccccc23)nc2ccccc12` (centres undefined), the inhibition was 8.65% in assay [1], 8.28% in assay [2] and 7% in assay [3].
On the same counts, the results for `O=C(CSc1ccccn1)Nc1c(F)cccc1F` are 3.81%, 3.5% and 2.68%.
For `CCNc1cc(C(=O)N[C@@H](Cc2ccccc2Cl)[C@H](O)CNC(C)CCCC(C)C)cc(N2CCCCS2(=O)=O)c1` (some centres undefined) the same measures were -2.6%, 0.93% and -2.24%.
On the same counts, the results for `N=C(N)Nc1ccc(OCCCCCOc2ccc(NC(=N)N)cc2)cc1` are 13.7%, 20.2% and 0.71%.
As to `O=S(=O)(NCCN1CCCC1)c1ccc(-c2ccc(CNCc3ccc(F)cc3)cc2)cc1F`, the values for the inhibition in assay [1], in assay [2] and in assay [3] were 5.72%, 5.82% and 3.28%, respectively.
On the same counts, the results for `CN1CCN(CCNc2c3ccccc3nc3ccc4ccccc4c23)CC1` are 18.8%, 17% and 12.5%.
On the same counts, the results for `O=C(Nc1ccccc1Cl)c1cc2ccccc2cc1O` are -2.32%, -1.17% and -0.43%.
On the same counts, the results for `CCCN(Cc1nnc(-c2cccs2)o1)C(=O)C1COc2ccccc2O1` (centres undefined) are 1.59%, 3.17% and 1.58%.
With `Cc1c(CCC#N)c(NCc2ccccc2)n2c(nc3ccccc32)c1C#N`, the figures for the inhibition in assay [1], in assay [2] and in assay [3] were 1.13%, 0.53% and -0.97%, respectively.
For `COCC(C)n1c(C)cc(C(=O)CSc2nnc(Nc3ccccc3)s2)c1C` (centres undefined) the same measures were 1.18%, 1.49% and -0.94%.
In the case of `COc1ccc(CNCCc2cccs2)cc1-c1cccc(S(=O)(=O)NCCN2CCCC2)c1`, the inhibition in assay [1] came out at 2.17%; in assay [2], 2.94%; in assay [3], 0.9%.
In the case of `COc1ccc2nccc([C@@H](O)CN3CCC(NC(=O)c4ccc(Cl)c(Cl)c4)CC3)c2c1`, the inhibition in assay [1] is 25.5%; in assay [2] it was 41.7%; in assay [3] it was 18.8%.
As for `COc1ccc(NC(=O)C2c3ccccc3C(=O)N(C3CCCC3)C2c2cccs2)cc1` (centres undefined), the inhibition in assay [1] worked out at 5.7%; in assay [2], 4.78%; in assay [3] it was 5%.
